Compound activity from PubChem.
L3MBTL1 inh: inhibitors of human L3MBTL1; 230,000 tested, 0.66% active; Potency, µM (highest dose often 57.1 µM), usual class: inhibitors; AlphaScreen L3MBTL1–H3K9me1 peptide binding; Q9Y468; AID 485360; note: nearly all actives have a fitted effect of over 60% in size
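L3MBTL1 (50 nM) pre-complexed 30 min with biotinylated H3(1-15)K9me1 peptide (75 nM), then compounds added for 30 min at room temperature; AlphaScreen streptavidin donor/nickel chelate acceptor beads (10 ug/mL final) read after 30 min dark incubation.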
RECQ1 inh: blocks DNA unwinding by human RECQ1. RECQ1 DNA unwinding, red fluorescence kinetic read. Potency, µM (doses to about 57.3 µM), most hits filed as inhibitors. AID 2549. 240,000 tested, 0.54% active; note: nearly all actives have a fitted effect of over 30% in size
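50 nM RECQ1T1 preincubated 15 min with compound in Tris pH 8.0 buffer with MgCl2, DTT, Tween-20 and 2.5 ug/ml poly(dI-dC); started with 200 nM TAMRA/BHQ-2 forked duplex and 2 mM ATP. Unwinding read as fluorescence (525/598 nm), two reads 2 h apart.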
KDM4E inh: inhibitors of human JMJD2E histone demethylase. B2RXH2. JMJD2E catalytic domain, FDH-coupled NADH fluorescence (FDH is formaldehyde dehydrogenase). Potency, µM (highest dose often 57.1 µM), most hits filed as inhibitors. 230,000 tested, 1.6% active. AID 2147; active = well fitted inhibition curve with a large enough effect, not every such curve was filed as active; inconclusive = small, poorly fitted or top-dose-only effect, or another doubt; inactive = no such curve, though single readings can be large or run the other way; note: nearly all actives have a fitted effect of over 50% in size
BLM helicase inh: blocks DNA unwinding by human BLM helicase | recombinant BLM DNA unwinding, fluorescence dequenching | Potency, µM (doses to about 56.1 µM), actives largely listed as inhibitors | 350,000 tested, 0.2% active; note: nearly all actives have a fitted effect of over 35% in size
APEX1 inh: inhibitors of human APE1 endonuclease. P27695. recombinant APE1, TAMRA/BHQ-2 abasic DNA cleavage fluorescence. 350,000 tested, 0.35% active. Potency, µM (highest dose often 65.8 µM), most hits filed as inhibitors; note: nearly all actives have a fitted effect of over 55% in size
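Activity was derived from the fluorescence gain between first and third kinetic reads (60 s intervals, ex 525/em 598 nm) after 50 nM THF-abasic TAMRA/BHQ-2 duplex was added to 0.75 nM APE1 preincubated 15 min with compound.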
Numbers stand for hits; – = inactive; ? = inconclusive; · = no result given; ! = not active in a repeat; [ ] = another dose, or the depositor's remark. This excerpt belongs to a sample that is enriched for hits. Unless noted, calls come from the whole dose curve; as a rule, active = well fitted curve in the direction sought with a large enough effect; inconclusive = small, poorly fitted or top-dose-only effect, or another doubt; inactive = no such curve, though single readings can be large; an effect the other way counts as inactive or inconclusive.

SMILES	L3MBTL1 inh	RECQ1 inh	KDM4E inh	BLM helicase inh	APEX1 inh
c1ccc(-c2cn3c(n2)-c2ccccc2C3)cc1	–	–	3.2µM	–	–
C/C(=C\C=C(C#N)C#N)c1cc(C#N)c(N)o1	–	14µM	?	?	?
CCOC(=O)c1c(N)sc(=S)c2c1CCC2	?	?	?	–	35µM
O=C(Nc1ccc(C(=O)Nc2ccc(C(=O)Nc3ccc(S(=O)(=O)O)c4cc(S(=O)(=O)O)cc(S(=O)(=O)O)c34)cc2)cc1)Nc1ccc(C(=O)Nc2ccc(C(=O)Nc3ccc(S(=O)(=O)O)c4cc(S(=O)(=O)O)cc(S(=O)(=O)O)c34)cc2)cc1	·	6.3µM	?	–	7.9µM
COc1cccc(/C=N/NC(=O)CNC(=O)C2COc3ccccc3O2)c1O (centres undefined)	–	–	18µM	–	–
Cc1cc(C2CCCCC2)n(O)c(=O)c1	–	–	10µM	–	–
Cc1ccc(Cl)cc1Nc1nc(-c2sc(NC(=O)c3ccco3)nc2C)cs1	–	–	25µM	–	?
N#Cc1nc(-c2ccccc2)oc1N1CCC(C(N)=O)CC1	·	·	·	–	–
CCS(=O)(=O)c1nc(S(=O)(=O)c2ccc(Cl)cc2)c(N2CCN(C)CC2)s1	·	·	·	–	–
Oc1cc(-n2cccn2)c(O)cc1-n1cccn1	–	–	16µM	–	–
CN(C)c1ccc(/C=C/c2ccc3ccccc3n2)cc1	–	–	22µM	–	–
CN(C)CCCNC(=O)c1ccc(-c2cc(O)c3ncccc3c2)cc1	20µM	·	·	·	–
Cc1ccc(N2CC(NC(=O)/C=C\c3ccc4c(c3)OCO4)CC2=O)cc1 (centres undefined)	·	·	·	–	·
CCCCCC(/C=N/Nc1ccc(S(=O)(=O)N2CCOCC2)cc1[N+](=O)[O-])=C\c1ccccc1	·	–	–	–	–
O=C(NCc1ccc(F)cc1)c1c2c(nc3ccccc13)CCC2	?	?	?	–	–
CCOc1ccccc1N1C(=O)CC(Nc2ccc(N3CCOCC3)cc2)C1=O (centres undefined)	28.2µM	–	–	–	–
CC12c3ccccc3C(c3ccccc31)C1C(=O)N(c3cccnc3)C(=O)C12 (centres undefined)	–	–	–	–	–
CCOC(=O)C(=Cc1ccc(-n2ccnc2)cc1)C(=O)OCC	·	–	11µM	–	–
Oc1ccccc1/C=N/NC(=S)NC1CC2CC1C1C=CCC21 (centres undefined)	–	–	15.8µM	–	–
Oc1cc(Nc2cccnc2)cc2cccnc12	32µM	·	·	·	–
CC[C@]12c3[nH]c4cc(-c5ccco5)ccc4c3CCN1C(=O)[C@@H](CC(=O)NCCC1=CCCCC1)C[C@@H]2C(=O)N1CCN(C(=O)c2ccco2)CC1	20µM	·	·	·	–
N#Cc1c(N)oc(-c2ccco2)c1-c1ccco1	–	–	1.6µM	–	?
CC1(OC(=O)CCc2ccccc2)C(=O)C=C2C=C(c3ccc(C#N)cc3)N(CCN3CCOCC3)C=C2C1=O (centres undefined)	·	–[11.5 µM]	13µM	–[12.4 µM]	–[12.4 µM]
Cc1ccc(SCC(=O)NNC(=O)CNC(=O)c2ccc(Br)cc2)cc1	–	·	·	·	–
Cc1cc(CC(C)CC(C)(C)C)n(O)c(=O)c1 (centres undefined)	·	·	·	–	·
SMILES	L3MBTL1 inh	RECQ1 inh	KDM4E inh	BLM helicase inh	APEX1 inh
O=C1NC(=S)S/C1=C/c1ccc(OC(=O)c2ccco2)cc1	·	·	·	–	–
COc1ccc(NC(=O)c2cc3c(C)nn(-c4ccccc4)c3s2)c(OC)c1	·	·	·	–	·
O=C1NCC(O)=C1C=NCCCO	–	–	–	–	–
CCN(Cc1ccccc1)S(=O)(=O)c1ccc(C(=O)Nc2nnc(C3CC3)o2)cc1	–	–	14.1µM	–	–
Nc1cc(C(=O)OCC(=O)NCc2ccco2)ccc1Cl	–	–	?	–	–
O=C(Cc1cccs1)NC1CC(=O)N(c2ccc(Cl)cc2)C1 (centres undefined)	·	·	·	–	·
Oc1ccc(COCc2ccc(F)cc2)c2cccnc12	?	·	·	·	–
COc1cccc(/C=N/NC(=O)CNC(=O)c2ccco2)c1O	–	–	14µM	–	–
S=C(NNc1ccc2ccccc2c1)NC1CCCCC1	?	–	11µM	–	–
O=C(c1cccc(-n2cccc2)c1)N1CCN(S(=O)(=O)c2ccccc2)CC1	4.5µM	·	·	·	1.5µM
COc1ccc(S(=O)(=O)N(c2onc(C)c2Cl)S(=O)(=O)c2ccc(OC)cc2)cc1	–	–	–	–	–
O=C(CSc1nc2ccccc2c(=O)[nH]1)N1CCN(c2ccccc2F)CC1	·	·	·	–	–
OC1C=C2CCN3Cc4cc5c(cc4C(C1O)C23)OCO5 (centres undefined)	·	–	25µM	–	–
Cc1cc(C)c(S(=O)(=O)N2CCCC(C(=O)NCc3ccccn3)C2)c(C)c1 (centres undefined)	·	·	·	–	–
N#Cc1c(N)oc(-c2ccccc2)c1-c1ccccc1	–	–	–	–	–
COc1cc(/C=N/NC(=O)c2cncc(Br)c2)cc([N+](=O)[O-])c1O	32µM	–	7.9µM	–	–
COc1ccccc1CNC(=O)COC(=O)c1cc(C)nc2ccccc12	–	·	·	·	–
Cn1cc(/C=C2/SC(=O)N(CC(=O)Nc3ccc4c(c3)OCO4)C2=O)c2ccccc21	–	–	–	–	–
COc1ccc(C(O)c2coc3ccc(O)c(CN(C)C)c23)cc1 (centres undefined)	·	–	–	–	–
N#C/C(=C/c1ccc(N2CCCCC2)o1)C(=O)Nc1ccc(Cl)cc1	–	–	–	–	–
CN=Cc1nc(-c2ccccc2)oc1O	–	–	–	–	–
CCCCN(C(=O)NC(=O)Nc1ccccc1OCC)S(C)(=O)=O	–	–	–	–	–
C/C(N)=C(/C#N)C(=O)CN1C(=O)NC(Cc2c[nH]c3ccccc23)C1=O (centres undefined)	·	·	·	–	15µM
O=C(N/N=C/c1cc([N+](=O)[O-])ccc1O)c1ccc2c(c1)OCCO2	–	–	25µM	–	–
FC(F)(F)c1ccccc1-c1cncnc1Nc1ccccc1	·	–	–	–	?
SMILES	L3MBTL1 inh	RECQ1 inh	KDM4E inh	BLM helicase inh	APEX1 inh
COc1cc([N+](=O)[O-])cc(/C=N/NC(=O)c2cncc(Br)c2)c1O	?	–	14µM	–	–
CCn1c(SCC(=O)c2ccc(O)c(O)c2)nnc1-c1ccccc1	?	–	13µM	–	?
CN(C)S(=O)(=O)c1cccc(NC(=S)N/N=C/c2cc(Br)ccc2O)c1	10µM	–	10µM	–	–
CCOP(=O)(OCC)/C(C#N)=C/c1ccc([N+](=O)[O-])cc1	–	–	8.9µM	–	–
Cc1nnc(NC(=O)c2ccc(S(=O)(=O)N(C)Cc3ccccc3)cc2)o1	–	–	?	–	–
CCc1ccc(N(CC(=O)Nc2ccc(NC(C)=O)cc2)S(=O)(=O)c2ccccc2)cc1	–	–	–	–	–
COc1ccccc1CNc1ccc(C(=O)O)cc1	·	–	–	–	–
